Measured values taken from PubChem BioAssay AID1224862 (National Center for Advancing Translational Sciences (NCATS), 2016).
Inconclusive results are not listed. Values without a mark were called inactive. The source made the active and inactive calls. Calls come from the whole dose curve; as a rule, active = well fitted cell-killing curve with a large enough effect; inconclusive = small, poorly fitted or top-dose-only effect, or effect the other way; inactive = flat fitted curve, though single readings scatter.

Assay: Compound cytotoxicity measured by an ATP content assay as a counter-screen for lead compounds in human astrocytoma cell line (SNB-19)
Details: SNB-19 astrocytoma viability, ATP luminescence; series mostly up to 46.1 µM; activity change, negative = cytotoxicity: at the top concentration
Procedure: National Center for Advancing Translational Sciences [NCATS] Johns Hopkins University School of Medicine Florida State University Assay Overview: Many compounds can cause cytotoxicity at high compound concentrations. […] The compound cytotoxicity may also cause side effects or toxicity in human. Thus, the compound cytotoxicity needs to be measured in each cell type and each compound incubation time - same as these in the compound screening assay. The compound cytotoxicity can be measured by cell viability assays such as the ATP content assay. We use an ATP content assay kit for cell viability measurement. It measures ATP content (level) in human astrocytoma cell line (SNB-19) using a luminescence readout that is proportional to viable cell numbers. Decrease in the luminescence signal after the compound treatment indicates reduced cell viability and cell death caused by compound treatment.
Assay Protocol Summary: The medium for SNB-19 cells is composed of RPMI 1640 (ATCC, Cat.# 30-2001), 10% fetal bovine serum (FBS) (GE healthcare Life Sciences, Cat.# SH30071.03), and 1% Pen/Strep (Gibco, Cat.# 15140-122). The ATP content assay kit (PerkinElmer, Cat.# 6016731) was used to determine cell viability. The reagent was reconstituted and prepared as described by the manufacturer. Cells were seeded in 384- or 1536-well assay plates and cultured at 37 C with 5% CO2 for 16 to 20 hours. The typical cell seeding density in the 1536-well plate assay is 250 cells/well in 3ul medium for SNB-19 cells in tissue culture treated plates. Compounds were added to cells and incubated for a specific time such as 6, 24, or 72 hours before addition of the reagent mixture of the ATP content assay kit at 1:1 ratio. After incubation at room temperature for 10 minutes, the luminescence intensity in assay plates was measured using a ViewLux plate reader (PerkinElmer). […] The percentage inhibitions of the decreased cell viability by small molecules were then calculated that indicate compound cytotoxicity.

| SMILES | activity change, negative = cytotoxicity | Potency |
| --- | --- | --- |
| O=C(OCc1ccccc1)c1ccc(O)cc1 | -20.4% | – |
| Clc1ccccc1-c1nc(-c2ccncc2)no1 | -16.2% | – |
| O=c1cc(-c2ccccc2)oc2cc(O)c(O)c(O)c12 | -3.37% | – |
| O=C(Oc1ccccc1)c1cccc(C(=O)Oc2ccccc2)c1 | 9.64% [at 96.3 µM] | – |
| Nc1ncnc2c1ncn2[C@@H]1O[C@@H](CO)[C@H](O)[C@H]1O | -8.91% [at 23.8 µM] | – |
| O=C(O)c1cccc(-c2noc(-c3ccccc3F)n2)c1 | – | 5.48 µM (active) |
| CCCCCCCC/C=C/C(=O)O | 28.3% | – |
| CCCCCCCCCCCC(=O)[O][Sn]([CH2]CCC)([CH2]CCC)[O]C(=O)CCCCCCCCCCC | 11.7% | – |
| NC1CCC(Nc2nc(Nc3ccc(C(=O)N4CCCCC4)cc3)c3ncn(-c4cccc(F)c4)c3n2)CC1 (stereo not given) | 10.2% | – |
| COc1ccnc2c1CCCCC2S(=O)c1nc2ccccc2[nH]1 (stereo not given) | -9.48% | – |
| CS(=O)(=O)c1ccc(-c2cn3ccccc3n2)cc1 | – | 12.3 µM (active) |
| O=C1c2ccccc2-[n+]2ccc3c([nH]c4ccccc43)c21 | – | 4.35 µM (active) |
| CC(C(=O)O)c1ccc(C(=O)c2cccs2)cc1 (stereo not given) | 12.4% | – |
| CC(=O)OC(C)OC(=O)C(C)c1ccc(-c2ccccc2)c(F)c1 (stereo not given) | -19.8% | – |
| O=C(Nc1ccc(OC(F)(F)F)cc1)c1sccc1NCc1ccnc2ccccc12 | -25% | – |
| C[C@H](NC(=O)C(=O)Nc1ccccc1C(C)(C)C)C(=O)N[C@@H](CC(=O)O)C(=O)COc1c(F)c(F)cc(F)c1F | 0.887% | – |
| CCCC(=O)OC[C@@H](OC(=O)CCC)[C@@H](OC(=O)CCC)[C@H](Cn1c2nc(=O)[nH]c(=O)c-2nc2cc(C)c(C)cc21)OC(=O)CCC | -10.5% | – |
| NC(N)=NN=C(/C=C/c1ccc([N+](=O)[O-])o1)/C=C/c1ccc([N+](=O)[O-])o1 | – | 17.3 µM (active) |
| CC(C(=O)O)c1ccc(-c2ccccc2)c(F)c1 (stereo not given) | 12.2% | – |
| CC(C)OC(=O)CCCC=CC[C@@H]1[C@H](C=C[C@@H](O)COc2cccc(C(F)(F)F)c2)[C@H](O)C[C@@H]1O | -1.19% | – |

| SMILES | activity change, negative = cytotoxicity | Potency |
| --- | --- | --- |
| O=C1c2ccccc2C(=O)c2c1ccc(O)c2O | 0.319% | – |
| O=C1NC(=O)C(=Cc2ccc(-c3ccc(F)cc3)o2)S1 | -5.67% | – |
| COc1ccc(-c2cc(=S)ss2)cc1 | -1.94% | – |
| O=c1oc2cc(O)ccc2s1 | -3.49% | – |
| CC(=NNC(=S)N1CCC1)c1ccccn1 | 10.5% | – |
| COc1ccc(C=CC(=O)Nc2ccccc2C(=O)O)cc1OC | -17.9% | – |
| O=S(=O)(O)CCSSCCS(=O)(=O)O | -11.8% | – |
| O[C@@H](COc1cccc2ncccc12)CN1CCN(C2c3ccccc3[C@@H]3[C@H](c4ccccc42)C3(F)F)CC1 (stereo not given in full) | 2.37% | – |
| CC(C)(C)COc1ccc(-n2cc(C(=O)O)cn2)cc1C#N | 4.08% [at 88.3 µM] | – |
| CCCCCNC(=O)N1CCC(CN(Cc2ccc(Cl)cc2)Cc2ccc([N+](=O)[O-])s2)C1 (stereo not given) | 15.7% | – |
| CC(=O)Oc1cccc2c1C(=O)c1c(OC(C)=O)cc(C(=O)O)cc1C2=O | -12.9% | – |
| O=S(=O)(O)c1ccc2nc(-c3ccccc3)[nH]c2c1 | 1.86% | – |
| CNC1[C@H](O)C(O[C@@H]2C(O)C(O[C@H]3O[C@H]([C@@H](C)NC)CC[C@H]3N)[C@@H](N)C[C@H]2N)OC[C@]1(C)O (stereo not given in full) | 27.5% | – |
| CC(C)(C)OC(=O)CN(Cc1ccc(Cl)cc1)Cc1ccc([N+](=O)[O-])s1 | -23.7% [at 88.3 µM] | – |
| CC(=C(CCOC(=O)C(C)C)SSC(CCOC(=O)C(C)C)=C(C)N(C=O)Cc1cnc(C)nc1N)N(C=O)Cc1cnc(C)nc1N | -24.1% | – |
| CN1CC(=O)N/C1=N/C(=O)Nc1cccc(Cl)c1 | -5.23% | – |
| CCC(C(=O)O)c1ccc(N2Cc3ccccc3C2=O)cc1 (stereo not given) | -10.4% | – |
| NC(=O)c1cccc2[nH]c(-c3ccc([C@H]4CCCN4)cc3F)nc12 | – | 5.48 µM (active) |
| CN(C)c1cc(NC(=O)CNC(C)(C)C)c(O)c2c1C[C@@H]1C[C@H]3[C@H](N(C)C)C(=O)C(C(N)=O)=C(O)[C@@]3(O)C(=O)C1=C2O | 13.6% | – |
| CC[C@]1(O)C[C@H]2CN(CCc3c([nH]c4ccccc34)[C@@](C(=O)OC)(c3cc4c(cc3OC)N(C=O)[C@H]3[C@@](O)(C(=O)OC)[C@H](OC(C)=O)[C@]5(CC)C=CCN6CC[C@]43[C@@H]65)C2)C1 | 0.512% | – |
